From PubChem BioAssay AID588649 (The Scripps Research Institute Molecular Screening Center, 2011)
This is one part of the list. Unmarked numbers belong to inactive results. The source made the active and inactive calls. Cut-off read from the data, not from the text of the source: active = inhibition above about 40%; inactive = the rest.

test system: Fam108b (ABHD17B) [Mus musculus]; experiment: mouse ABHD17B hydrolase inhibitors – biochemical, gel-based ABPP, soluble recombinant form, HTS hits, late-stage follow-up (AID 588649); conditions: fluorophosphonate probe, at 20 µM, active compounds read high

Structure (SMILES) | inhibition
Oc1c(Cl)cc(Cl)c(Cl)c1Cc1c(O)c(Cl)cc(Cl)c1Cl | 65% (active)
COc1ccc(/C=C/C(=O)OCC(=O)Nc2cccc(Oc3ccccc3)c2)c(OC)c1 | 90% (active)
Nc1ccc2nc3c(=O)[nH]c(=S)[nH]c3nc2c1 | 0%
CC[N+](C)(CC)CCC[n+]1c(-c2ccccc2)c2cc(N)ccc2c2ccc(N)cc21 | 25%
COc1ccc(NS(=O)(=O)c2cc(NC(=O)CC(=O)c3ccc([N+](=O)[O-])cc3)ccc2C)cc1 | 25%
Cc1ccc(S(=O)(=O)N=C2C=C(Sc3ncn[nH]3)C(=O)c3ccccc32)cc1 | 90% (active)
O=C(NNc1c2ccccc2nc2ccccc12)c1cc2ccccc2cc1O | 10%
O=C(Nc1ccc(-c2csc(Nc3cccc(C(F)(F)F)c3)n2)cc1)c1cccc(C(F)(F)F)c1 | 85% (active)
